Test systems include HCT-15 colon; HT29 colon; SNB-75 CNS; SNB-19 CNS; U251 CNS; PC-3 prostate; SK-MEL-5 melanoma; UACC-62 melanoma; LOX IMVI melanoma; SK-MEL-28 melanoma; SK-MEL-2 melanoma; EKVX NSCLC; SN12C renal; UO-31 renal; TK-10 renal; ACHN renal; CAKI-1 renal; A498 renal; CCRF-CEM leukemia; MOLT-4 leukemia.
Common to all, as to assay: NCI-60 one-dose screen, 48 h (100 = growth as untreated, 0 = no growth, -100 = all killed)
What all share (details): 10 µM unless noted

The results in this text go back to PubChem BioAssay (NCI).

About 83,000 compounds went through this panel and 20% of them were active in at least one assay; those are over-represented in the sample as a whole.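 Cells were grown in 96-well plates and exposed to the test compound at a single concentration for 48 hours; results are reported as percent growth, with values below 10 considered active.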 Unmarked numbers belong to inactive results. Calls of active or inactive are those of the source.

Take `c1ccc(CNc2ccc3nc(CCC4CCCCC4)[nH]c3c2)cc1`: the growth with HCT-15 colon is 26.8%; with HT29 colon, 13.8%; with SNB-75 CNS, 84.9%; with SNB-19 CNS, 80.4%; in the test with U251 CNS, 63.6%; in the test with PC-3 prostate, 62.5%. Besides, the growth is 43.2% in the test with SK-MEL-5 melanoma; 59.6% in the test on UACC-62 melanoma; 79.4% in the test with LOX IMVI melanoma; 80% in the test on SK-MEL-28 melanoma; 82.8% with SK-MEL-2 melanoma; 75.7% with EKVX NSCLC. In addition, the growth was 62.8% with SN12C renal; 37.5% in the test on UO-31 renal; 84.2% with TK-10 renal; 87% with ACHN renal; 66.7% in the test with CAKI-1 renal; 42.7% with A498 renal. Besides, the growth in the test on CCRF-CEM leukemia was 59.2%.

Regarding `C=CCOC(=O)C1=C(C)NC(=O)NC1c1c(Cl)n(C)c2ccccc12` (stereo not given), the growth was 99.8% in the test with HCT-15 colon; 110% in the test on HT29 colon; 97.8% with SNB-75 CNS; 94% in the test with SNB-19 CNS; 96.3% with U251 CNS; 89.2% in the test on PC-3 prostate. For the same compound, the growth in the test on SK-MEL-5 melanoma was 102%; with UACC-62 melanoma it was 90.3%; in the test with LOX IMVI melanoma, 102%; in the test with SK-MEL-28 melanoma, 99.6%; with SK-MEL-2 melanoma it was 112%; in the test on EKVX NSCLC it was 98.2%. For the same compound, the growth in the test on SN12C renal is 96.9%; in the test on UO-31 renal, 80.9%; in the test on TK-10 renal, 102%; with ACHN renal, 99.7%; with CAKI-1 renal it was 94.3%; with A498 renal, 101%. Moreover, the results for the growth in the test with CCRF-CEM leukemia and with MOLT-4 leukemia were -49.5% (active) and 98.5%, respectively.

As for `CCN(CC)S(=O)(=O)c1ccc(S(=O)(=O)N2CCC[C@@H](C(=O)N3CCN(C(=O)OC(C)(C)C)CC3)C2)cc1`, the growth in the test on HCT-15 colon is 91.8%; with HT29 colon, 91.5%; in the test with SNB-75 CNS, 48.7%; in the test on SNB-19 CNS, 68.8%; in the test with U251 CNS it was 81.6%; in the test with PC-3 prostate, 77.5%. In addition, the growth with SK-MEL-5 melanoma is 18.2%; with UACC-62 melanoma, 62.4%; in the test with LOX IMVI melanoma, 58%; with SK-MEL-28 melanoma, 97.6%; with SK-MEL-2 melanoma, 101%; in the test with EKVX NSCLC it was 54.9%. For the same compound, the growth was 87.4% in the test on SN12C renal; 73.6% in the test on UO-31 renal; 78.6% in the test on TK-10 renal; 71.4% with ACHN renal; 52.1% in the test with CAKI-1 renal; 27.8% in the test with A498 renal. For the same compound, in the test on CCRF-CEM leukemia, the growth is 66.9%.

In the case of `CN1CCN(c2ccc(NC(=O)c3cncnc3Nc3ccc4c(ccn4Cc4cccc(F)c4)c3)cc2)CC1`, the growth in the test with HCT-15 colon was -6.2% (active); in the test on HT29 colon, -39.8% (active); in the test on SNB-75 CNS, 67.4%; with SNB-19 CNS, 77.7%; in the test with U251 CNS, 6.24% (active); with PC-3 prostate it was 66.2%. For the same compound, the growth is 59.6% with SK-MEL-5 melanoma; 54.3% in the test with UACC-62 melanoma; -80.9% (active) in the test with LOX IMVI melanoma; -85.2% (active) in the test on SK-MEL-28 melanoma; 98.1% in the test on SK-MEL-2 melanoma; 86.1% in the test with EKVX NSCLC. Moreover, the growth in the test with SN12C renal was 71.5%; with UO-31 renal, 46.3%; in the test on TK-10 renal, 101%; with ACHN renal, 58.5%; in the test with CAKI-1 renal, 75.5%; in the test with A498 renal, 77%. The values for the growth in the test on CCRF-CEM leukemia and in the test on MOLT-4 leukemia were 11.6% and -2.02% (active), respectively.

Turning to `COc1ccc2nc3cc(Cl)ccc3c(NCCN)c2c1`, the growth in the test on HCT-15 colon was -37.7% (active); in the test with HT29 colon, -42.5% (active); in the test with SNB-75 CNS, 91.6%; with SNB-19 CNS, 7.75% (active); with U251 CNS, -81.4% (active); in the test with PC-3 prostate, 6.63% (active). Besides, the growth with SK-MEL-5 melanoma is 79.6%; in the test on UACC-62 melanoma, -71.2% (active); with LOX IMVI melanoma, -86.4% (active); in the test on SK-MEL-28 melanoma, -65.8% (active); in the test on SK-MEL-2 melanoma, 98.5%; in the test with EKVX NSCLC, -47.5% (active). The growth was -60.4% (active) in the test with SN12C renal; -19.4% (active) in the test on UO-31 renal; -76.2% (active) in the test on TK-10 renal; -91.7% (active) in the test on ACHN renal; -96.5% (active) in the test with CAKI-1 renal; 55.5% with A498 renal. Further, in the test on CCRF-CEM leukemia, the growth is -13.3% (active).

Take `COc1cc(/C=C2\C(=O)N(c3c(Cl)cccc3Cl)c3ccccc32)cc(OC)c1OCCCCCCn1c2ccccc2c(=O)c2ccccc21`: the growth with HCT-15 colon is 108%; in the test with HT29 colon, 103%; with SNB-75 CNS, 73.6%; with SNB-19 CNS, 98.4%; with U251 CNS it was 103%; in the test on PC-3 prostate it was 87.1%. Moreover, the growth is 96.1% in the test with SK-MEL-5 melanoma; 93.3% in the test on UACC-62 melanoma; 98.4% in the test on LOX IMVI melanoma; 99% in the test with SK-MEL-28 melanoma; 96.2% with SK-MEL-2 melanoma; 111% in the test on EKVX NSCLC. Further, the growth is 96.8% in the test with SN12C renal; 74.3% with UO-31 renal; 112% with TK-10 renal; 91.9% with ACHN renal; 82.9% in the test with CAKI-1 renal; 123% in the test on A498 renal. Further, the growth in the test on CCRF-CEM leukemia is 104%.

Consider `COc1ccc2nc(SCC(=O)Nc3ccccc3C)[nH]c2c1`, for which the growth with HCT-15 colon is 99.8%; in the test with HT29 colon it was 109%; in the test on SNB-75 CNS, 82.5%; in the test with SNB-19 CNS it was 95%; in the test on U251 CNS, 93.5%; with PC-3 prostate, 84.5%. In addition, the growth was 95.7% with SK-MEL-5 melanoma; 84.5% in the test on UACC-62 melanoma; 95.6% with LOX IMVI melanoma; 95.8% in the test with SK-MEL-28 melanoma; 101% in the test with SK-MEL-2 melanoma; 88.4% in the test on EKVX NSCLC. The growth is 95.2% in the test on SN12C renal; 74.3% with UO-31 renal; 105% in the test on TK-10 renal; 94.4% in the test with ACHN renal; 88% with CAKI-1 renal; -41.9% (active) with A498 renal. Also, the growth in the test on CCRF-CEM leukemia is 87.5%.

Turning to `CCN1C(=O)N(CC)C2C1NN=C1SCC(=O)N12` (stereo not given), the growth in the test with HCT-15 colon was 82%; in the test on HT29 colon, 59.5%; in the test on SNB-75 CNS, 85.8%; in the test with SNB-19 CNS, 97%; with U251 CNS, 107%; in the test on PC-3 prostate it was 94%. Besides, the growth in the test with SK-MEL-5 melanoma was 101%; in the test on UACC-62 melanoma, 85.8%; in the test with LOX IMVI melanoma it was 107%; in the test on SK-MEL-28 melanoma, 96.6%; with SK-MEL-2 melanoma it was 106%; in the test on EKVX NSCLC, 86.8%. For the same compound, the growth in the test with SN12C renal was 78.9%; in the test with UO-31 renal it was 58.8%; in the test on TK-10 renal, 104%; in the test with ACHN renal, 84.2%; in the test on CAKI-1 renal, 89.2%; with A498 renal, 112%. The growth in the test with CCRF-CEM leukemia was 40%; in the test with MOLT-4 leukemia, 57.2%.
